Reference: ChEMBL document CHEMBL1157539, “Thousands of chemical starting points for antimalarial lead identification” (Nature, 2010)
Values joined by “and” are separate entries in the source; they are usually repeats but may differ in a detail not shown here. Equal entries are not always repeated.

Experiments:
Assay type in all cases: functional
Plasmodium falciparum [1] = experiment: GSK_TCMDC: Inhibition of Plasmodium falciparum 3D7 in whole red blood cells, using parasite LDH activity as an index of growth. Test compounds present at 2uM
Plasmodium falciparum [2] = experiment: GSK_TCMDC: Inhibition of Plasmodium falciparum Dd2 in whole red blood cells, using parasite LDH activity as an index of growth. Test compounds present at 2uM
HepG2 = experiment: GSK_TCMDC: Percent inhibition of human HepG2 cell line. Test compounds present at 10uM.

| Compound | Inhibition (Plasmodium falciparum [1]) | Inhibition (Plasmodium falciparum [2]) | Inhibition (HepG2) |
| --- | --- | --- | --- |
| CC[C@H]1CN2CC[C@@H]1C[C@H]2[C@H](O)c1cc(N2CCC(C(N)=O)CC2)nc2ccc(OC)cc12 | 99% | 9% | 17% |
| CC[C@H]1CN2CC[C@H]1C[C@H]2[C@@H](O)c1cc(OCCCN(C)C)nc2ccc(OC)cc12 | 99% | 8% | 0% |
| CC(=O)N(Cc1ccccc1-c1cccc(CNCCc2ccccc2)c1)C1CCN(Cc2ccccc2)CC1.O=C(O)C(F)(F)F | 89% | 30% | 19% |
| O=C(/C=C/c1ccc(Cl)c(Cl)c1)N1CCC(CN2CCC(c3cn(CC(=O)N4CCCCC4)c4ccccc34)CC2)CC1.O=C(O)C(F)(F)F | 100% | 65% | 52% |
| CC[C@H]1CN2CC[C@H]1C[C@H]2[C@H](O)c1cc(-c2ccc(Cl)c(Cl)c2)nc2ccc(OC)cc12.Cl | 98% | 99% | 17% |
| Cl.OC(CNC1CCCCCC1)c1ccc(Cl)c(Cl)c1 (centres undefined) | 99% | 98% | 0% |
| CC(C)CNCc1ccc(-c2ccc(CN(C(=O)NC3CCCCC3)C3CCN(Cc4ccccc4)CC3)cc2)cc1.O=C(O)C(F)(F)F | 100% | 88% | 39% |
| O=C(NC1CCC(CN2CCC(c3c[nH]c4ccccc34)CC2)CC1)c1cc2cccc([N+](=O)[O-])c2[nH]1 (centres undefined) | 100% | 100% | 36% |
| N=C(N)NC(=O)Nc1ccc([N+](=O)[O-])c(Cl)c1 | 90% | 12% | – |
| O=C(/C=C/c1ccc(Cl)c(Cl)c1)NC1CCC(N2CCC(c3c[nH]c4ccccc34)CC2)CC1 (centres undefined) | 100% | 69% | 41% |
| Cl.O=C(CC1CCCC1)N(CC1CCN(Cc2ccc(C(F)(F)F)cc2)CC1)c1ccc(N2CCOCC2)c(F)c1 | 92% | 97% | 10% |
| CCC(C)(C)NC(C)C(O)c1ccc(C(F)(F)F)cc1.Cl (centres undefined) | 97% | 90% | – |
| S=C(Nc1ccc2c(c1)OCCO2)NC1CCC(CN2CCC(c3c[nH]c4ccccc34)CC2)CC1 (centres undefined) | 96% and 92% | 1% and 7% | 31% and 32% |
| CN(c1cc(NC(=O)c2ccc(F)cc2)ccn1)C1CCN(Cc2cccc(F)c2)CC1.O=C(O)C(F)(F)F | 100% | 97% | 13% |
| CN1CC=C(c2c[nH]c3ccc(C(=O)c4nccs4)cc23)CC1 | 89% | 73% | – |
| O=C(Nc1cc(C(F)(F)F)cc(C(F)(F)F)c1)NC1CCC(CN2CCC(c3c[nH]c4ccccc34)CC2)CC1 (centres undefined) | 97% and 100% | 98% and 72% | – |
| CN1CC[C@H](N(Cc2ccccc2F)c2ccc(C#N)c(Cl)c2)C1 | 88% | 68% | 18% |
| Cc1cc(O)cc2c(C3CCN(CC4CCN(C(=O)/C=C/c5ccc(Cl)c(Cl)c5)CC4)CC3)c[nH]c12 | 100% | 100% | 33% |
| O=C(C=Cc1ccccc1O)N1CCC(CN2CCC(c3c[nH]c4ccccc34)CC2)CC1 | 98% | 43% | 27% |
| CCOc1ccc2nccc([C@@H](O)[C@@H]3C[C@@H]4CCN3C[C@@H]4CC)c2c1.Cl [ETHYLHYDROCUPREINE HYDROCHLORIDE] | 98% | 99% | 24% |

| Compound | Inhibition (Plasmodium falciparum [1]) | Inhibition (Plasmodium falciparum [2]) | Inhibition (HepG2) |
| --- | --- | --- | --- |
| Br.CC[C@H]1CN2CC[C@H]1C[C@H]2[C@H](O)c1ccnc2ccc(OC)cc12 | 100% | 62% | 0% |
| COc1ccc(C(=O)c2ccc3[nH]cc(C4=CCN(C)CC4)c3c2)cc1 | 88% | 55% | – |
| CC[C@H]1CN2CC[C@@H]1C[C@@H]2[C@@H](O)c1cc(-c2ccc(F)cc2)nc2ccc(OC)cc12.Cl | 98% | 64% | 18% |
| CN1CC=C(c2c[nH]c3ccc(OCc4ccccc4)cc23)CC1 | 95% | 97% | 0% |
| CC[C@H]1CN2CCc3cc(OC)c(OC)cc3[C@@H]2C[C@@H]1C[C@H]1NCCc2c1cc(OC)c(OC)c2Br | 99% | 97% | 45% |
| O=C(/C=C/c1ccc(Cl)c(Cl)c1)NC1CCC(CN2CCC(c3c[nH]c4cc(C(F)(F)F)ccc34)CC2)CC1 (centres undefined) | 100% and 98% | 38% and 85% | – |
| NCc1ccc(-c2ccccc2CN(C(=O)Nc2ccccc2)C2CCN(Cc3ccccc3)CC2)cc1.O=C(O)C(F)(F)F | 100% | 35% | 36% |
| CCN(CC)CCOC(=O)C(OC)(c1ccccc1)c1ccccc1 | 97% | 6% | 0% |
| CCc1ccc(CC(C)NCC(O)c2ccccc2)cc1.O (centres undefined) | 89% | 77% | 0% |
| COc1cccc(C2(NC[C@@H](O)[C@H](Cc3ccccc3)NC(=O)c3ccccc3)CCCCC2)c1 | 97% | 67% | 14% |
| COc1ccc(CN2CCN(CCOC(c3ccccc3)c3ccc(Cl)cc3)CC2)c(O)c1 (centres undefined) | 99% | 98% | 12% |
| CC(=O)C1(c2ccccc2)CCN(CCC2(c3ccc(Cl)c(Cl)c3)CN(C(=O)CC(C)C)CCO2)CC1 (centres undefined) | 92% | 94% | 7% |
| Brc1cnc(NC2=NCCN2)c(Br)c1.Cl | 99% | 0% | 0% |
| C#CCOc1ccc(CC(C)NCC(O)c2cccc(C(F)(F)F)c2)cc1 (centres undefined) | 93% and 90% | 84% and 74% | – |
| CCCCCCCc1cc(=O)c2ccccc2[nH]1 | 96% | 94% | 5% |
| CCC1=C[C@@H]2CN(C1)Cc1c([nH]c3ccccc13)[C@@](C(=O)OC)(c1cc3c(cc1OC)N(C)[C@H]1[C@@](O)(C(=O)OC)[C@H](O)[C@]4(CC)C=CCN5CC[C@]31[C@@H]54)C2.O=S(=O)(O)O | 98% | 99% | – |
| CN1CC(c2ccc(Cl)c(Cl)c2)OC1=N.I (centres undefined) | 99% | 3% | – |
| CCN(CC)CCCC(C)Nc1ccnc2cc(Cl)ccc12.O=P(O)(O)O.O=P(O)(O)O (centres undefined) [CHLOROQUINE PHOSPHATE] | 100% | – | – |
| CN1CCC(COC(=O)C(O)(c2ccccc2)c2ccccc2)C1 (centres undefined) [TRICLAZATE] | 98% | 4% | 0% |
| CN(c1cc(NC(=O)c2ccc(F)cc2)ccn1)C1CCN(Cc2cccc(C#N)c2)CC1.O=C(O)C(F)(F)F | 97% | 83% | 73% |

| Compound | Inhibition (Plasmodium falciparum [1]) | Inhibition (Plasmodium falciparum [2]) | Inhibition (HepG2) |
| --- | --- | --- | --- |
| Cc1ccc(CC(C)NCC(O)c2cccc(C(F)(F)F)c2)cc1.O=C(O)/C=C/C(=O)O (centres undefined) | 100% | 54% | 5% |
| CCCCNC(c1ccc(Cl)cc1)C(O)c1ccc(Cl)cc1.Cl (centres undefined) | 99% | 98% | 13% |
| CC(Cc1ccc(OCCCCOc2ccccc2)cc1)NCCCn1ccnc1 (centres undefined) | 100% | 100% | 100% |
| CC[C@H]1CN2CC[C@@H]1C[C@H]2[C@H](O)c1cc(-c2c(C)noc2C)nc2ccc(OC)cc12.Cl | 100% | 98% | 4% |
| C=C[C@H]1CN2CC[C@H]1C[C@@H]2[C@@H](O)c1ccnc2ccccc12 [CINCHONINE] | 100% | 2% | 0% |
| O=C(/C=C/c1ccc2ccccc2c1)NC1CCC(CN2CCC(c3c[nH]c4ccccc34)CC2)CC1 (centres undefined) | 100% | 88% | 28% |
| CCCN(CC(=O)NCCc1ccccc1)c1ccc(C#N)c2ccccc12.O=C(O)C(F)(F)F | 92% | 39% | 8% |
| CC(Cc1ccc(NC(=O)CCCc2ccccc2)cc1)NCCc1cccc(Cl)c1.Cl (centres undefined) | 94% | 3% | 12% |
| CC(=O)Nc1ccc(OCCN(CC(C)C)c2ccc(C#N)c(C(F)(F)F)c2)c(Cl)c1 | 94% | 94% | 13% |
| O=C(/C=C/c1cccc(Cl)c1)NC1CCC(CN2CCC(c3c[nH]c4ccccc34)CC2)CC1 (centres undefined) | 100% | 82% and 55% | 35% and 42% |
| O=C(NCc1ccc(S(=O)(=O)N2CCC(CN3CCC(c4c[nH]c5ccccc45)CC3)CC2)s1)c1ccccc1 | 92% | 21% | 32% |
| COc1ccc(C[C@H]2NC[C@H](O)[C@H]2OC(C)=O)cc1 [ANISOMYCIN] | 100% | 98% | 39% |
| CN1CCC(O)(c2ccc(Br)cc2)C(C(O)c2ccc(Br)cc2)C1.CS(=O)(=O)O (centres undefined) | 98% | 99% | 28% |
| CCCCOC(C(=O)OCC1CCCN1C)(c1ccccc1)c1ccccc1 (centres undefined) | 100% | 2% | 3% |
| Cc1ccccc1CNCC(O)c1cccc(C(F)(F)F)c1 (centres undefined) | 99% | 77% | 5% |
| CC(Cc1ccc(OCCOc2ccccc2)cc1)NCC(O)c1cccc(C(F)(F)F)c1 (centres undefined) | 91% | 76% | 16% |
| COc1cccc(CN2CCC(CCOC(c3ccccc3)c3ccccc3)CC2)c1O | 97% | 99% | 33% |
| CCCCCCCCNCC(O)c1ccc(Cl)c(Cl)c1.Cl (centres undefined) | 99% | 87% | 0% |
| Cc1[nH]c2ccccc2c1C1=CCN(CCCCC2(C)C(=O)Nc3ccccc32)CC1 (centres undefined) | 94% | 89% | 8% |
| CC(Cc1ccc(OCCCCOc2ccccc2)cc1)NCCCc1nc2ccccc2[nH]1 (centres undefined) | 97% | 67% | 99% |
